These results are taken from PubChem BioAssay (NCATS).

SMILES strings stand for the structures. Results filed as inconclusive are left out. The source made the active and inactive calls. Unless noted, calls follow the shape of the dose curve; as a rule, active = well fitted curve in the direction sought with a large enough effect; inconclusive = small, poorly fitted or top-dose-only effect, or another doubt; inactive = no such curve, though single readings can be large; an effect the other way counts as inactive or inconclusive.

For assay [1], the target named is Transient receptor potential cation channel subfamily V member 1 (Homo sapiens) (UniProt Q8NER1). Nature of the assay: HTS Assay for Compounds that Act as Enhancers of the Vanilloid Receptor 1 (AID 488979). Also: 0% is about no effect. Summed up: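 Calcium influx kinetics via Fluo-8 (480/520 nm) in TRPV1-expressing cells, 2000/well cultured overnight at 35.5C. Compound-alone read 3 min (agonist phase), followed by EC20 capsaicin challenge for 2 min (enhancer phase).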

The target in assay [2] is Thyrotropin receptor (Homo sapiens) (UniProt P16473). The assay is described as follows: qHTS Assay for Antagonists of the Thyroid Stimulating Hormone Receptor (AID 488980). Also: series mostly up to about 58 µM; 0% is about no effect. An outline of the steps: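 TSHR-transfected HEK293 cells (2000/well) in HEPES-buffered HBSS with 70 uM RO 20-1724 were stimulated with 4 nM TSH (EC80, final) in the presence of compound. cAMP was measured by HTRF competition after lysis and 30 min at RT.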
(qHTS replaces the single test concentration by a dilution series.)

For assay [3], the target named is D(1A) dopamine receptor (Homo sapiens) (UniProt P21728). The assay is described as follows: HTS Assay for Allosteric Agonists of the Human D1 Dopamine Receptor: Primary Screen for Agonists (AID 488981). Also: 0% is about no effect. Summed up:
(§1)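 Calcium flux in an inducible, force-coupled HEK293 Trex D1 line (overnight at 30 C): agonist mode is the 180 s kinetic read after compound; potentiator mode is the following 180 s read after dopamine at EC20.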

For assay [4] the target is unchanged. The assay is described as follows: HTS Assay for Allosteric Agonists of the Human D1 Dopamine Receptor: Primary Screen for Potentiators (AID 488982). Also: 0% is about no effect. Summed up:
as §1

Assay [5] shares this target. The assay is described as follows: HTS Assay for Allosteric Agonists of the Human D1 Dopamine Receptor: Primary Screen for Antagonists (AID 488983).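 Also: calcium flux response to an EC80 dopamine challenge measured with no-wash dye; % is scaled to controls: 0 for no effect and ±100 for the full control effect; nearly all actives have a fitted effect of over 65% in size.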 Summed up:
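Calcium-flux read-out in inducible HEK293 T-REx cells expressing D1, dye-loaded 30–90 min at room temperature. Kinetic reads: 180 s after compound (agonist phase), then 180 s after an EC80 dopamine challenge.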

A short description of assay [6]: Validation screen for small molecules that induce genotoxicity in human embryonic kidney (HEK293T) cells expressing luciferase-tagged ELG1 (AID 493106). Also: potency is read from the fitted curve at half-maximal effect. Summed up:
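ELG1-luciferase reporter readout (ONE-Glo, 30 min, room temperature) after 16 hr compound treatment at 37 °C of HEK293T cells at 2,000 per well. Rising luminescence flags genotoxic stress.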

Assay [7] concerns the target Thyrotropin-releasing hormone receptor (Homo sapiens) (UniProt P34981). The assay is described as follows: qHTS for Small Molecule Agonists and Allosteric Enhancers of Human TRH Receptor: Validation Screen for Agonists (AID 493127;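 active = calcium activation more than 3 SD above the typical response in the agonist read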;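 also: intracellular calcium rise by fluo-8 fluorescence before TRH EC20 addition; 0% is about no effect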). The note with it: TRH receptor agonist cell assay; at 2 µM; stronger effect = higher value. Summed up: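 Compound-evoked intracellular calcium release in fluo-8-loaded TRHR cells, read kinetically on FDSS (Ex 480/Em 530, 1 s/cycle) after 23 nL pintool transfer. Agonist phase preceded 10 nM TRH EC20 addition.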

A short description of assay [8]: Nrf2 qHTS screen for inhibitors: Validation (AID 493153; active = well fitted inhibition curve with a large enough effect in the main read-out, with a control signal flat, not every such curve was filed as active). The note with it: Potency: luciferase luminescence; viability change: measured here: cytotoxicity max response. An outline of the steps:
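Concentration-response on A549 ARE_Fluc reporter cells exposed 18-24 h at 37 C, 5% CO2. Cytotoxicity read first by CellTiter-Fluor fluorescence (Ex 405/Em 525), then Nrf2 inhibition by BugLite luminescence after 15 min.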

Assay [9] can be described thus: qHTS for Inhibitors of Cell Surface uPA Generation: Validation Assay (AID 493164).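 Also: RAW 264.7 macrophage cells exposed to compound for 18 h; 0% is about no effect.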 Summed up: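 ATP-Lite luminescence read-out: ATP remains high when uPA activity-dependent LF translocation into the cytoplasm is blocked. RAW 264.7 cells, 18 h compound exposure at 37 C; 7-point titration, 2.45 nM to 38.3 uM final.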
Assay [10] deals with Galactokinase (Homo sapiens) (UniProt P51570). The assay is described as follows: qHTS Validation Assay for Inhibitors of Human Galactokinase (GALK) (AID 493189). Also: 0% is about no effect. Summed up: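 GALK (5 nM) with 35 uM ATP and 100 uM galactose in HEPES pH 8.0 with MgCl2, NaCl, DTT and BSA. Reaction ran 1 h at room temperature. Residual ATP read by Kinase-Glo Plus luminescence.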
Assay [11] concerns the target Phosphoglycerate kinase, glycosomal (Trypanosoma brucei brucei) (UniProt P07378). Nature of the assay: qHTS Validation Assay to Find Inhibitors of Phosphoglycerate Kinase (AID 504547).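 Also: control wells lack PGK and mark full inhibition.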 Summed up:
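Luminescence end-point (Kinase-Glo Plus, 10 min) after a 60 min room-temperature coupled reaction. GAPDH at 100nM final supplies 1,3-BPG to PGK. Buffer: 100mM TEA pH 7.6, 5mM MgCl2, 0.01% Tween-20. Wells lacking PGK served as controls.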

Assay [12] addresses phosphoglycerate mutase (Leishmania major) (UniProt Q4Q090). The assay is described as follows: qHTS Validation Assay to Find Inhibitors of Phosphoglycerate Mutase (AID 504548). Also: series mostly up to about 58 µM; % is scaled to controls: 0 for no effect and ±100 for the full control effect. The note with it: Potency: inhibition qHTS. Summed up:
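Luminescent end-point read-out via Kinase-GloPlus after a 10-minute development. Reaction: 1.25nM Leishmania major PGAM with substrate and compound, 45 minutes at room temperature in TEA buffer (pH 7.6) with MgCl2 and Tween-20.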

Assay [13] addresses Ubiquitin carboxyl-terminal hydrolase 1 (Homo sapiens) (UniProt O94782). Nature of the assay: Inhibitors of USP1/UAF1: Pilot qHTS (AID 504865).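 Also: rhodamine fluorescence freed from ubiquitin-rhodamine substrate followed over time; top concentration of the series differs between compounds; % is scaled to controls: 0 for no effect and ±100 for the full control effect; nearly all actives have a fitted effect of over 35% in size.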 An outline of the steps: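 USP1/UAF1 complex at 1 nM preincubated 15 min at room temperature with compound, then Ub-Rho substrate added at 150 nM final. Fluorescence (480/540 nm) read kinetically in 50 mM HEPES pH 7.8, 0.5 mM EDTA, 1 mM TCEP, 0.1 mg/ml BSA, 0.01% Tween-20.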

Assay [14] in a line: Validation screen for small molecules that induce DNA re-replication in SW480 colon adenocarcinoma cells (AID 504364). Also: 0% is about no effect. An outline of the steps: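 Image-based DNA content read-out: Hoechst stain 40 min, total nuclear fluorescence intensity (ex 405 nm, em 500-530 nm) after 48 h compound exposure of 250 SW480 cells/well at 37 C, 5% CO2, versus DMSO vehicle.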
In assay [15] the target is Peptidyl-prolyl cis-trans isomerase NIMA-interacting 1 (Homo sapiens) (UniProt Q13526). The assay is described as follows: qHTS Validation Assay to Find Inhibitors of Pin1 (AID 504536; active = well fitted inhibition curve with a large enough effect in the polarisation, with a control signal flat, not every such curve was filed as active; the % refers to the polarisation;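 also: 0% = full Pin1 enzyme wells and -100% = no-enzyme wells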). Summed up:
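Fluorescence polarization competition: compounds (titration) displace HiFluor-488-labeled Pin1-1b peptide from Pin1 (0.3 uM final) in pH 7.5 HEPES buffer with DTT, 10 min at room temperature; %Activity normalized to no-enzyme wells, curves fitted.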

The nature of assay [16]: qHTS for Inhibitors of ATXN expression: Validation of Cytotoxic Assay (AID 588349). Also: % is scaled to controls: 0 for no effect and ±100 for the full control effect. Summed up:
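Cytotoxicity counter-screen: ATP-based luminescent viability (CellTiter Glo) after 72 hr exposure of HEK293 cells to a compound titration at 37 degrees C.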

The nature of assay [17]: qHTS for Inhibitors of ATXN expression: Validation (AID 588378). Also: series mostly up to about 57 µM; % is scaled to controls: 0 for no effect and ±100 for the full control effect; nearly all actives have a fitted effect of over 75% in size. An outline of the steps:
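HEK293 cells carrying ATXN2-firefly luciferase reporter, treated with compound 24 h at 37 °C. Viability read first by CellTiter-Fluor (405/525 nm), then reporter expression by Bright-Glo luminescence; controls were a known ATXN2 expression inhibitor and a luciferase inhibitor.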

Assay [18] deals with ATPase family AAA domain-containing protein 5 (Homo sapiens) (UniProt Q96QE3). The assay is described as follows: Validation screen for small molecules that inhibit ELG1-dependent DNA repair in human embryonic kidney (HEK293T) cells expressing luciferase-tagged ELG1 (AID 493107).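 Also: series mostly up to about 46 µM; % is scaled to controls: 0 for no effect and ±100 for the full control effect; inhibitors lower the ELG1-luciferase luminescence signal; nearly all actives have a fitted effect of over 70% in size.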 An outline of the steps:
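Luciferase read-out, ONE-Glo, 30 min at room temperature, follows 16 h co-exposure at 37 C of compound and the DNA-damaging agent 5-fluorouridine. Cells: HEK293T with ELG1-luciferase fusion, 2,000 per well, DMSO as vehicle.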

D(1A) dopamine receptor (Homo sapiens), sequence (P21728 whole entry, looked up): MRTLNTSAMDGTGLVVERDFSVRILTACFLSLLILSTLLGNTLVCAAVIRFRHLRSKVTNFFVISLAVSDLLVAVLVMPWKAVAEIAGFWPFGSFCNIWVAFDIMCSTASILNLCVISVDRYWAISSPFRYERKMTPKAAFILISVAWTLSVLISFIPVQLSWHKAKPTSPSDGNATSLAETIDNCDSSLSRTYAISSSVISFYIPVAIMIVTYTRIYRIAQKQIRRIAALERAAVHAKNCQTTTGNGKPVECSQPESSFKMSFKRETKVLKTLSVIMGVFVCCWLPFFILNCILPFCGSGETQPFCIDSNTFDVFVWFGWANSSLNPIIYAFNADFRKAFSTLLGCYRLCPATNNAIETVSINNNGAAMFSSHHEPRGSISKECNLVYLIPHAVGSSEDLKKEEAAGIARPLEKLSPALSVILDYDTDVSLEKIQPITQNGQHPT
phosphoglycerate mutase (Leishmania major), sequence (Q4Q090 1-553): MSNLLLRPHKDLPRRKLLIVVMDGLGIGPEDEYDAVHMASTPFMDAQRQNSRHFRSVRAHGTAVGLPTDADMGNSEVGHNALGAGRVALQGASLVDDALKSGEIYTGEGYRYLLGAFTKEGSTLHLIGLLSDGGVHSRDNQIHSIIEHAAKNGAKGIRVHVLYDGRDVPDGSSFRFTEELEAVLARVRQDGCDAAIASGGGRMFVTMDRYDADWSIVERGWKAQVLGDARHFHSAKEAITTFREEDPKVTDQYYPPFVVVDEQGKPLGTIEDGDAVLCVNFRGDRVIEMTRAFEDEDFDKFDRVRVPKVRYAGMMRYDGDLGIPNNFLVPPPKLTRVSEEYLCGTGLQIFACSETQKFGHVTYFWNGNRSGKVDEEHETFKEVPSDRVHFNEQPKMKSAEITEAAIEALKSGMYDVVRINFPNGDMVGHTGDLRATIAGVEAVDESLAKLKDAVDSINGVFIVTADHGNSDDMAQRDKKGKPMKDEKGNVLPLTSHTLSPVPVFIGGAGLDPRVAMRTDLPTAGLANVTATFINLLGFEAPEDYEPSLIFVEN
Peptidyl-prolyl cis-trans isomerase NIMA-interacting 1 (Homo sapiens), sequence (Q13526 whole entry, looked up): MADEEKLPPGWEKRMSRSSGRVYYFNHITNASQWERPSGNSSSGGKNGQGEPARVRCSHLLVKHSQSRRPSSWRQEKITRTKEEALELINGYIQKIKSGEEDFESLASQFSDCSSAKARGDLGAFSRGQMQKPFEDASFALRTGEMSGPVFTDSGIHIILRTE
Thyrotropin receptor (Homo sapiens), sequence (P16473 whole entry, looked up): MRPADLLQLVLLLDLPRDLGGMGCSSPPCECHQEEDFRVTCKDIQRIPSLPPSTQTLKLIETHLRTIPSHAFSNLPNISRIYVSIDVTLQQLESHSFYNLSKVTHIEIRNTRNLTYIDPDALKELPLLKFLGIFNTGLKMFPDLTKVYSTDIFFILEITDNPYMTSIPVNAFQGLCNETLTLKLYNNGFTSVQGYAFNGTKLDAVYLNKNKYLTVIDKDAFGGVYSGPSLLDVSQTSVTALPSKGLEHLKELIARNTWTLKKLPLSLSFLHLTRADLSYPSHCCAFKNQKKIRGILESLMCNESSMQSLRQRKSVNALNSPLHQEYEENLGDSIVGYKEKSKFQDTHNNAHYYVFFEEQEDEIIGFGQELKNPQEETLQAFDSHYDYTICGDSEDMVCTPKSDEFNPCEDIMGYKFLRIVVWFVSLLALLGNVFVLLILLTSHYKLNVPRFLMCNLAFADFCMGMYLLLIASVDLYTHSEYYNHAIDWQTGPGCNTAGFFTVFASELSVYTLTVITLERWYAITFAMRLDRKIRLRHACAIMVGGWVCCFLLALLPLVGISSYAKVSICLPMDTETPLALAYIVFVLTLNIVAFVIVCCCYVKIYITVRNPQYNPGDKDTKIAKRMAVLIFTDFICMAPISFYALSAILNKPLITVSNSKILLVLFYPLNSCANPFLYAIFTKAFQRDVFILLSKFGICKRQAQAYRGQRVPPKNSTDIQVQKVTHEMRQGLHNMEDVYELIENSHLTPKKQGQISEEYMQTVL
Galactokinase (Homo sapiens), sequence (P51570 whole entry, looked up): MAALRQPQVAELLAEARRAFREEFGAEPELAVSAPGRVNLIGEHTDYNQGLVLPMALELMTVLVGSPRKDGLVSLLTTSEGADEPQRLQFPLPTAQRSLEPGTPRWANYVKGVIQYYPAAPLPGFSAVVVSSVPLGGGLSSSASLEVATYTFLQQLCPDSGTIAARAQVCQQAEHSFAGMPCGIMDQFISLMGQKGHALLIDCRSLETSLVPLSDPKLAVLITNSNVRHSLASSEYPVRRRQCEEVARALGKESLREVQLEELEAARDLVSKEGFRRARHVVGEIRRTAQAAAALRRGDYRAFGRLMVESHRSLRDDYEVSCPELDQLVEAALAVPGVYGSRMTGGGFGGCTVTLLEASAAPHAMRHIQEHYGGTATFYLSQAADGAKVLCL
Transient receptor potential cation channel subfamily V member 1 (Homo sapiens), sequence (Q8NER1 whole entry, looked up): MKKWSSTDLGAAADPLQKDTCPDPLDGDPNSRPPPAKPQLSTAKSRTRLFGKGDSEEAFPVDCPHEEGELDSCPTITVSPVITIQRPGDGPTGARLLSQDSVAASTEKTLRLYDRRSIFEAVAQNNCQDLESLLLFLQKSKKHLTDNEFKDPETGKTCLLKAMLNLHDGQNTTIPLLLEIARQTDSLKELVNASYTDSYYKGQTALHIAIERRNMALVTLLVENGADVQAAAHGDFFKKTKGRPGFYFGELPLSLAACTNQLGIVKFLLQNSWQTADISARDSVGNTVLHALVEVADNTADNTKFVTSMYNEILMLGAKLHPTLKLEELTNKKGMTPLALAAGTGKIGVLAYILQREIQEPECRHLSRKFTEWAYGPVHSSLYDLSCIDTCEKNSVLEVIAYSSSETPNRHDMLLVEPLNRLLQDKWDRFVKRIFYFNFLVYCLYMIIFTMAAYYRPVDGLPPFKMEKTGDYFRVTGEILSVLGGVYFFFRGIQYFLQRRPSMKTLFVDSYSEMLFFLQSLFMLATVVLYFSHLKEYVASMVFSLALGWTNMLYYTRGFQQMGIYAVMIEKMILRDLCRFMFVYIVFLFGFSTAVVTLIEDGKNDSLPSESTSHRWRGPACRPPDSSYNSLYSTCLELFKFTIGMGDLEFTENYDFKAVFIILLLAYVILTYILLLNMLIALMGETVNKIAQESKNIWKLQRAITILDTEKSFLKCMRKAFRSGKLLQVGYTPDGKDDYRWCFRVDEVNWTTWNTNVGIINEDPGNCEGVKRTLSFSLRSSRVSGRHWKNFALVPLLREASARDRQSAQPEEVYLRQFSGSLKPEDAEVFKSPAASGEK
Phosphoglycerate kinase, glycosomal (Trypanosoma brucei brucei), sequence (P07378 whole entry, looked up): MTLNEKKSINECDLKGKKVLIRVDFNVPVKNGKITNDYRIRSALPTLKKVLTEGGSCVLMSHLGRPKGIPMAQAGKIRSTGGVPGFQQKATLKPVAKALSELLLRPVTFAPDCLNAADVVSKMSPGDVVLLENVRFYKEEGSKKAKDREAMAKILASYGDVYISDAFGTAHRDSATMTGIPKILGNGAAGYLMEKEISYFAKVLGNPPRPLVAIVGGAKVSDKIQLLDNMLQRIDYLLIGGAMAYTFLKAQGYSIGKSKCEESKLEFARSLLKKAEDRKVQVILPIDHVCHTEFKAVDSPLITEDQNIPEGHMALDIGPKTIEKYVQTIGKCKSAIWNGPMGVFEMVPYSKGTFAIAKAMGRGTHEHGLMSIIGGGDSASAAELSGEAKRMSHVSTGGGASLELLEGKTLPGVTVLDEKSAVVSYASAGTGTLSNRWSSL
Thyrotropin-releasing hormone receptor (Homo sapiens), sequence (P34981 whole entry, looked up): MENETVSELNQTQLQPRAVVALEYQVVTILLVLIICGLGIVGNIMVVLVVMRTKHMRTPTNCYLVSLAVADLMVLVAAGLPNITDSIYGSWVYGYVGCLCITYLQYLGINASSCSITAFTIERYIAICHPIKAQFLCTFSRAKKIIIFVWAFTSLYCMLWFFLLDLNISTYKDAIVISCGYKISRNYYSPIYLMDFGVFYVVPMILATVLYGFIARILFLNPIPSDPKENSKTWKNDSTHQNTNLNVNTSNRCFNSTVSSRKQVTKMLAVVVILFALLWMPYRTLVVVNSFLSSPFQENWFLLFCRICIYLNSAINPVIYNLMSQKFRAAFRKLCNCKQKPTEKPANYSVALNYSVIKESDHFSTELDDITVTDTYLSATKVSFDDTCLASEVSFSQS
Ubiquitin carboxyl-terminal hydrolase 1 (Homo sapiens), sequence (O94782 whole entry, looked up): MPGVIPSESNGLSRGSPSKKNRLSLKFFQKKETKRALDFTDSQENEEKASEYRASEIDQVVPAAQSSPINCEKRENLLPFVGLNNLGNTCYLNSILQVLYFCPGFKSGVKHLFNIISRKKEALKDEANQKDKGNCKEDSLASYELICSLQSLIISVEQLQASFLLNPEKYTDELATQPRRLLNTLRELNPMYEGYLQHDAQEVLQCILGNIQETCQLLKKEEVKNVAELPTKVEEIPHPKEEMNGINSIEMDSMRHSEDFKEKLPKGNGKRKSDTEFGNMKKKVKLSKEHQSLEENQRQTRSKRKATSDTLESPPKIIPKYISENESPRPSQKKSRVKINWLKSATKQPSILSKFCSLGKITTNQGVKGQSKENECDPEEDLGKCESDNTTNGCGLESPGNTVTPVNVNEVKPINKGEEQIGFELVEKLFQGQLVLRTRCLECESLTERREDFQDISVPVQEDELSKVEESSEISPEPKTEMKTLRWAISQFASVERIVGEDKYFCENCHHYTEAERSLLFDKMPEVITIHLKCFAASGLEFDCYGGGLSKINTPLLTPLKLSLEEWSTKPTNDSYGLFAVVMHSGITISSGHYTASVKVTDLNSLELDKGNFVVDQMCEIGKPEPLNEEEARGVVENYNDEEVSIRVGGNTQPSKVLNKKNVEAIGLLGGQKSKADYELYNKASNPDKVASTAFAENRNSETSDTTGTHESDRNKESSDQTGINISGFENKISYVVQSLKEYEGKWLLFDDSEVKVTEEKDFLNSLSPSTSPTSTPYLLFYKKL

As for `O=C1Cc2c([nH]c3ccc(Br)cc23)-c2ccccc2N1`, the outcome in assay [1], in [2] and in [9] was inactive. Moreover, the Potency result in assay [3], in assay [4], in assay [5], in assay [8], in assay [10] and in assay [11] was “inactive” in each case. Besides, the Potency entry in [12] and in assay [13] was “inactive” each time. In assay [6], the Potency was 0.411 µM (active). Besides, the activation in [7] is 9.25% (inactive). Moreover, the viability change in assay [8] came to 3.96%.

Regarding `NC(=O)CC[C@H](N)C(=O)O`, the outcome in [1] and in assay [2] was inactive. Also, the Potency result in assay [3], in assay [4], in [5], in assay [6], in assay [8] and in assay [10] was “inactive” throughout. Moreover, the Potency entry in assay [14], in assay [15], in assay [11], in assay [12], in assay [13] and in [16] was “inactive” each time. In addition, in [17], the Potency entry is “inactive”. The activation in assay [7] is -0.625% (inactive). Besides, the viability change in assay [8] was 2.88%.

`S=C(S)N1CCCC1`: the result in assay [1], in [2] and in assay [9] was inactive. In addition, the Potency result in assay [3], in [4], in assay [5], in assay [18], in assay [8] and in assay [10] was “inactive” each time. Further, the Potency entry in [14], in [15], in assay [11], in assay [12], in [13] and in [16] was “inactive” each time. For the same compound, in assay [17], the Potency entry was “inactive”. Moreover, the activation in assay [7] was -0.188% (inactive). For the same compound, the viability change in assay [8] is -3.57%.

Regarding `N=C(N)c1ccc(N)cc1`, the outcome in [1], in [2] and in assay [9] was inactive. Further, the Potency result in assay [3], in assay [4], in assay [5], in assay [18], in assay [8] and in assay [10] was “inactive” throughout. The Potency entry in assay [14], in [15], in [12], in assay [13], in [16] and in assay [17] was “inactive” throughout. Also, the activation in [7] was -2.75% (inactive). Also, the viability change in assay [8] is 3.63%.

With `NC1CONC1=O` (centres undefined), the outcome in assay [1], in assay [2] and in assay [9] was inactive. The Potency entry in assay [3], in assay [4], in assay [5], in assay [6], in [10] and in assay [14] was “inactive” in each case. Also, the Potency entry in assay [15], in assay [11], in assay [12], in [13] and in [17] was “inactive” throughout.

As to `O=C(O)c1cccnc1C(=O)O`, the result in [1], in [2] and in assay [9] was inactive. The Potency entry in [3], in assay [4], in assay [5], in assay [18], in [8] and in [10] was “inactive” throughout. Also, the Potency entry in assay [14], in assay [15], in [11], in assay [12], in assay [13] and in assay [16] was “inactive” each time. Also, in assay [17], the Potency result is “inactive”. Besides, the viability change in [8] stood at 1.3%.

For the compound `CC(C)C[C@H](NC(=O)[C@H](O)[C@H](N)Cc1ccccc1)C(=O)O`, the outcome in assay [1], in assay [2] and in [9] was inactive. The Potency result in assay [3], in [4], in assay [5], in assay [18], in assay [8] and in [10] was “inactive” in each case. In addition, the Potency result in assay [14], in assay [15], in assay [11], in assay [12], in [13] and in assay [17] was “inactive” throughout. Also, the activation in assay [7] was -0.0625% (inactive). Further, the viability change in [8] is 5.98%.
